# Beta2AR agonist = beta2AR agonists driving receptor internalization, primary screen, cell-based, FAP fluorogen, flow cytometry. Am2.2-beta2AR cells. Beta-2 adrenergic receptor (Homo sapiens), P07550. 340,000 compounds, 0.43% hits. response, % (concentration not given with the values);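 active = response above a set limit, near 3 SD of response in nonfluorescent compounds, cut at about 42% in these data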
# Exocytosis inh = LAMP-1 surface exposure blockers, TALL-104 cells – cell-based, flow cytometry, MLPCN library, primary screen. TALL-104 LAMP-1 surface exposure; cells stimulated with thapsigargin and PMA. 360,000 compounds, 0.66% hits. inhibition, % at 10 µM;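 active = inhibition above about 55%, limit read from the data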
# GRK2 inh = compounds blocking aptamer binding on GRK2 – biochemical, human GRK2, bead flow cytometry, HTS, primary screen; Beta-adrenergic receptor kinase 1 (Homo sapiens), P25098; FAM-aptamer displacement from GRK2; inhibition of aptamer binding, % at 10 µM; 330,000 compounds, 0.59% hits;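 active = inhibition of aptamer binding above 40%, roughly 3 SD of noise, on plates passing a quality check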;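 also: median bead fluorescence of bound FAM aptamer so fluorescent compounds give negative values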
# Target sequence (P25098 whole entry, looked up): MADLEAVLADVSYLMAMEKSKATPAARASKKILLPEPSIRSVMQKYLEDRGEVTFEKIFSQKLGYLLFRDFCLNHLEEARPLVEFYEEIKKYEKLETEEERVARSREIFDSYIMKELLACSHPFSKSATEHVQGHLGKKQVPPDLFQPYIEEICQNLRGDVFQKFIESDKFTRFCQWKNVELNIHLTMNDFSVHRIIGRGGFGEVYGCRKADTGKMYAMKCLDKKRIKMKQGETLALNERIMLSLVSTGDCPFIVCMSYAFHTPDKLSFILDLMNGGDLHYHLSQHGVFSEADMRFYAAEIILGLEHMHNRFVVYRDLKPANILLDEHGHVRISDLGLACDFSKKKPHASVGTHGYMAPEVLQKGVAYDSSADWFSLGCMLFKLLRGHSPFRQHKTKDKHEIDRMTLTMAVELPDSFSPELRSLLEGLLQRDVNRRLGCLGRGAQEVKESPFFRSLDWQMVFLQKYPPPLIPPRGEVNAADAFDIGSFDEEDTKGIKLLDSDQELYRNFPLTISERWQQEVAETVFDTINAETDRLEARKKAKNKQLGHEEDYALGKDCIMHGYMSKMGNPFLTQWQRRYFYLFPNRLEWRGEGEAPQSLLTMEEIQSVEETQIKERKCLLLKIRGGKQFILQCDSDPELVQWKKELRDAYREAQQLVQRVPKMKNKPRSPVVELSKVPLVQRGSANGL
# PP1 counter = PP1-alpha phosphatase inhibitors, primary screen, counter-screen for PP5 inhibitor project, biochemical, fluorescence, OMFP substrate, single point; Serine/threonine-protein phosphatase PP1-alpha catalytic subunit (Homo sapiens), P62136; purified PP1alpha; inhibition, % at 6.7 µM; 320,000 compounds, 0.9% hits; AID 2235, 2010;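 active = inhibition above the mean inhibition of all tested compounds plus 3 SD, computed separately for each screening campaign, cut at about 15% in these data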
# NadD block = inhibitors of S. aureus NadD, primary screen, biochemical, colorimetric, uHTS; Nicotinate-nucleotide adenylyltransferase NadD (Staphylococcus aureus N315); purified NadD enzyme, colorimetric absorbance read-out; inhibition, % at 20 µM; 360,000 compounds, 0.78% hits; in the data active = inhibition above about 26%
# Starred values were filed as active, the others as inactive; . = no result shown; ! = repeats disagree. Shown are actives, neighbours in structure and some others; about 2.9% of the full set was active somewhere.
SMILES,Beta2AR agonist,Exocytosis inh,GRK2 inh,PP1 counter,NadD block
COc1cc(/C=C2/SC(=S)N(CC(=O)Nc3nc4ccccc4s3)C2=O)cc(OC)c1OC,7.1,2.2,6.0,6.6,35.0*
NN(Cc1ccccc1)C(=S)Nc1ccc(Cl)c(Cl)c1,14.5,61.1*,5.0,-4.8,0.2
O=C(/C=C/c1cc(Br)ccc1O)c1ccco1,85.7*,11.0,1.0,-2.2,-5.9
Cc1ccc(O)c(N=Cc2cc(Cc3ccccc3)cc([N+](=O)[O-])c2O)c1,24.0,1.1,.,.,53.6*
Cc1ccc(C)n1-c1ccc(C(=O)/C=C/N(C)C)cc1,7.5,0.4,1.0,16.0*,0.9
Cc1ccc(Cl)cc1S(=O)(=O)N1CCC(C(=O)NC2CCN(Cc3ccccc3)CC2)CC1,5.7,13.5,0.0,2.2,-7.1
Cc1ccc2nsnc2c1NC(=O)c1ccc(-c2cc(Cl)ccc2Cl)o1,17.3,3.7,2.0,25.4*,22.4
c1ccc(-c2nc(N3CCOCC3)c3ccccc3n2)nc1,-10.7,1.7,2.0,0.0,-1.8
O=C(/C=C/c1cccs1)c1cc(Cl)ccc1O,3.1,-11.2,0.0,-7.0,-7.5
O=C(Nc1ccc(F)cc1)Nc1ccc([N+](=O)[O-])cn1,1.1,-1.5,1.0,-6.0,-3.3
COCCNC(=O)C1Cc2c(-c3cccc(NC(C)=O)c3)ccnc2O1 (configuration not stated),.,-5.7,.,.,0.2
CSc1nc(C)c(C(=O)C[n+]2ccc(C)cc2)cc1C#N,2.7,75.9*,0.0,0.4,-2.6
COc1ccc(Oc2nc(-c3ccccn3)nc3ccccc23)cc1,-14.4,-5.4,0.0,15.0,11.8
COc1cc(-c2nnc(SCC3(c4ccc(Br)cc4)OCCO3)o2)cc(OC)c1OC,-7.7,2.2,2.0,5.0,-1.5
C/C(N)=C(/C#N)C(=O)COC(=O)Cc1coc2cc(C)ccc12,2.8,-3.1,14.0,-1.7,-5.6
Cc1ccc(C(=O)C2=C(O)C(=O)N(Cc3cccnc3)C2c2ccc(Cl)c(Cl)c2)o1 (configuration not stated),-4.1,0.8,1.0,29.7*,14.7
Nc1nnc(Sc2ncccc2[N+](=O)[O-])s1,10.6,-2.9,5.0,-2.3,-3.7
CNC(=S)Nc1ccc(N2CCN(c3ccc(C(F)(F)F)cn3)CC2)nc1,0.5,2.3,0.0,1.1,-8.0
CCCCC1=CC2=C(c3ccco3)C(=O)C(C)(OC(=O)c3ccc(OC)cc3)C(=O)C2=CN1Cc1ccco1 (configuration not stated),-4.0,-0.7,0.0,16.1*,36.6*
COc1ccc(/C=C/C(=O)NC(=S)NNC(=O)Cc2cccs2)cc1,0.1,-1.4,0.0,19.6*,8.0
Cc1ccc(/C=N/n2c(C)nc3ccccc3c2=O)s1,.,.,2.0,-1.8,.
Nc1[nH]c(=O)[nH]c(=O)c1N=Nc1ccc(C(=O)O)cc1,2.0,0.7,2.0,.,1.1
COc1cc([N+](=O)[O-])cc(/C=N/NC(=O)c2ccc(NC(=O)c3ccc(C)cc3)cc2)c1O,36.5,1.7,.,.,82.4*
CN(C)S(=O)(=O)Oc1ccsc1C(=O)Nc1ccccc1Cl,20.9,1.2,3.0,-1.6,-10.3
O=C(CCNS(=O)(=O)c1cccc2nsnc12)NC1CCN(Cc2ccccc2)CC1,2.0,-1.5,2.0,-4.4,-4.1
SMILES,Beta2AR agonist,Exocytosis inh,GRK2 inh,PP1 counter,NadD block
O=C(CN1CCN(Cc2ccccc2)CC1)Nc1cccc(S(=O)(=O)N2CCCCCC2)c1,-4.7,-1.5,0.0,-0.6,-9.2
COCCN(C(=O)COC(=O)C1CCCCC1)c1c(N)n(Cc2ccccc2)c(=O)[nH]c1=O,.,-10.2,.,.,-4.0
CCCCOc1ccc(C(=O)N/N=C/c2ccc(OCCN3CCCCC3)c(OC)c2)cc1,43.3*,-3.6,0.0,-0.5,-3.3
CC(C)c1ccc(S(=O)(=O)/N=C2\C=C(NS(=O)(=O)c3ccccc3)C(=O)c3ccccc32)cc1,3.0,15.3,1.0,0.0,41.3*
CC(=O)N1CC[n+]2c(-c3ccc(Cl)cc3Cl)csc21,-3.4,7.7,52.0*,2.2,5.3
CCOC(=O)CC(=O)CSc1nc(-c2ccccc2)cc(-c2ccccc2)c1C#N,-5.8,-3.1,2.0,16.7*,0.2
COc1ccc(N=c2oc3ccccc3cc2C(=O)Nc2ccccn2)cc1OC,.,.,72.0*,0.3,.
CC1(C)C(=O)C=CC(=O)C(C)(C)C(=O)C=CC(=O)C(C)(C)C2=CC=C(O2)C(C)(C)C(=O)C=CC1=O,62.3*,13.6,.,.,-1.0
COc1cccc(/C=N/Nc2nccnc2Cl)c1O,-1.1,-1.7,.,.,-4.1
CCOc1cc(N2CCOCC2)c(OCC)cc1NC(=O)c1ccc(OC)cc1,0.5,1.3,1.0,-4.9,2.8
Cc1ccc(C(=O)C2=C(O)C(=O)N(CCCn3ccnc3)C2c2ccc(OC(C)C)cc2)o1 (configuration not stated),-6.3,3.8,2.0,15.3*,7.1
COC(=O)c1cc(=O)n(-c2ccc(C(F)(F)F)cc2)[nH]1,7.3,-1.2,3.0,-3.5,2.8
NC(=O)c1ccc[n+](Cc2ccccc2)c1,0.6,-2.8,80.0*,-1.2,2.7
Cc1ccc(-c2nc3c(c(SCC(=O)N4CCOCC4)n2)COC(C)(C)C3)cc1,-9.9,1.8,0.0,-1.8,-7.9
O=C(O)c1ccc(Cl)c2c1C1C=CCC1C(c1ccccn1)N2 (configuration not stated),.,.,47.0*,4.8,.
COc1ccc(-c2ccnc3nc(N4CCN(c5ccccc5)CC4)nn23)cc1,-9.1,-2.4,0.0,-1.0,0.5
O=C(CSc1ccccn1)Nc1nonc1[N+](=O)[O-],6.0,58.6*,5.0,-0.8,-2.2
CCCCN(C)CC(O)Cn1cc(/C=C/C(=O)c2ccc(C)cc2)c2ccccc21 (configuration not stated),19.6,69.5*,0.0,5.8,2.3
O=C(CCl)N(c1ccc(Cl)cc1)c1c[nH]c2ccccc12,69.2*,18.4,0.0,1.4,-5.6
Cc1cc(/C=C2\C(=N)N3C(SCc4ccccc4)=NSC3=NC2=O)c(C)n1Cc1ccccc1,7.3,-1.2,1.0,0.4,30.8*
CCOC(=O)C1CCN(C(=O)CCn2c(=O)c3cccn3c3cccnc32)CC1,-6.1,4.5,1.0,-2.1,-1.7
CCCCn1c(=O)[nH]c(=O)c2c(C(=O)OCC)cc(-c3ccc(OC(F)F)cc3)nc21,-3.9,-0.8,4.0,2.7,7.7
CCCC[n+]1c(C)sc2ccc(C)cc21,1.9,-1.9,9.0,0.9,12.7
CC(C)c1ccc(-c2nc(N3CCCCC3)[nH]c(=O)c2C#N)cc1,2.9,3.5,0.0,0.7,4.5
COc1cccc(-n2c(SCC(=O)Nc3nc4ccccc4s3)nc3ccccc3c2=O)c1,.,.,1.0,-3.1,.
CCCN1CCC(NC(=S)Nc2ccc([N+](=O)[O-])cc2)CC1,4.8,86.4*,0.0,-1.4,-1.4

# Screening data deposited in PubChem by several laboratories.
